In the library only some 3% were active in any assay of this set; here they are far more common.
Nrf2 block = blocks Nrf2 signaling; A549 ARE-Fluc reporter, luciferase luminescence, 18-24 h; Potency, µM (doses to about 46 µM), for inactives: at the top dose activity change, negative = inhibition, most hits filed as inhibitors; hit rate 2.1% among 360,000; AID 504444; also: % is scaled to controls: 0 for no effect and ±100 for the full control effect; nearly all actives have a fitted effect of over 60% in size
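Reporter: ARE-Fluc in A549. Exposure: 18-24 h, 37 °C, 5% CO2, 5% FBS OPTI-MEM. Readouts: fluorescent cytotoxicity (CellTiter-Fluor), then luminescent Nrf2 signal after BugLite.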
TrxR1 substrate = rat thioredoxin reductase 1 substrate activity; Potency, µM (titrated, usually from 114 µM), without a hit: at the highest dose activity change, negative = substrate turnover; AID 588456; hit rate 0.01% among 390,000; O89049; purified TrxR1 substrate turnover, NADPH consumption readout; also: % is scaled to controls: 0 for no effect and ±100 for the full control effect; nearly all actives have a fitted effect of over 50% in size
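Rat TrxR1, dispensed at 90 nM, was prereduced with 400 uM NADPH (final) for 5 min at ~22 deg C, then incubated with compound 15 min before 400 uM selenite. A first-read NADPH fluorescence drop versus no-compound background flagged substrates.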
TrxR1 inh = rat TrxR1 inhibition; O89049; recombinant rTrxR1, NADPH fluorescence consumption, selenite substrate; Potency, µM (series often up to 114 µM), for inactives: top-dose activity change, negative = inhibition, actives largely listed as inhibitors; hit rate 1% among 390,000; AID 588453; also: % is scaled to controls: 0 for no effect and ±100 for the full control effect; nearly all actives have a fitted effect of over 65% in size
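Rat TrxR1 (90 nM in the dispensed reagent) was pre-reduced with 400 uM NADPH for 5 min at room temperature, then incubated with compound for 15 min. After 400 uM selenite was added, NADPH fluorescence (Ex 340/Em 450 nm) was followed for 8 min.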
Nrf2 ARE act = Nrf2 pathway activation; AREc32 ARE-luciferase reporter (MCF7-derived line), luminescence, 24 h; Potency, µM (doses to about 46.1 µM), inactives show top-dose activation, usual class: activators; hit rate 0.31% among 410,000; AID 624171; also: % of control where 0% means no effect; nearly all actives have a fitted effect of over 65% in size
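Each well held 1000 AREc32 cells, which were incubated with compound for 24 hr at 37 deg C after overnight attachment, and ARE reporter activity was quantified by firefly luciferase luminescence.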
GALK inhibitor = blocks human galactokinase activity. P51570. Purified GALK, Kinase-Glo residual ATP luminescence. Potency, µM (titrated, usually from 57.5 µM), for inactives: at the highest dose activity change, negative = inhibition, hits mostly inhibitors. hit rate 0.007% among 270,000. AID 1868; also: % is scaled to controls: 0 for no effect and ±100 for the full control effect
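Human GALK (5 nM) with 35 uM ATP and 100 uM galactose in 20 mM HEPES pH 8.0, 5 mM MgCl2, 60 mM NaCl, 1 mM DTT, 0.01% BSA. After 1 h at room temperature, leftover ATP was read by Kinase-Glo Plus luminescence.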
A549 tox-1 = kills or reduces viability of A549 cells in Nrf2 counter-screen; Potency, µM (titrated, usually from 46 µM), for the others: top-dose activity change, negative = cytotoxicity, most hits filed as inhibitors; hit rate 0.16% among 390,000; AID 504648; A549 ARE-Fluc cells, CellTiter-Fluor viability, 18-24 h; also: % is scaled to controls: 0 for no effect and ±100 for the full control effect
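Cytotoxicity counterscreen: CellTiter-Fluor fluorescence was measured in A549 ARE_Fluc cells after 18-24 h of compound exposure in a concentration series. The subsequent BugLite luminescent read reports ARE-luciferase activity.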
FLuc enzyme inh = firefly luciferase inhibition, Nrf2 hit validation; shares compounds with Nrf2 block; purified firefly luciferase, luminescence inhibition; Potency, µM (highest dose often 57.5 µM), for inactives: at the highest dose activity change, negative = inhibition, hits mostly inhibitors; hit rate 4% among 1,400; also: % is scaled to controls: 0 for no effect and ±100 for the full control effect; nearly all actives have a fitted effect of over 65% in size
Target sequence (P08659 whole entry, looked up): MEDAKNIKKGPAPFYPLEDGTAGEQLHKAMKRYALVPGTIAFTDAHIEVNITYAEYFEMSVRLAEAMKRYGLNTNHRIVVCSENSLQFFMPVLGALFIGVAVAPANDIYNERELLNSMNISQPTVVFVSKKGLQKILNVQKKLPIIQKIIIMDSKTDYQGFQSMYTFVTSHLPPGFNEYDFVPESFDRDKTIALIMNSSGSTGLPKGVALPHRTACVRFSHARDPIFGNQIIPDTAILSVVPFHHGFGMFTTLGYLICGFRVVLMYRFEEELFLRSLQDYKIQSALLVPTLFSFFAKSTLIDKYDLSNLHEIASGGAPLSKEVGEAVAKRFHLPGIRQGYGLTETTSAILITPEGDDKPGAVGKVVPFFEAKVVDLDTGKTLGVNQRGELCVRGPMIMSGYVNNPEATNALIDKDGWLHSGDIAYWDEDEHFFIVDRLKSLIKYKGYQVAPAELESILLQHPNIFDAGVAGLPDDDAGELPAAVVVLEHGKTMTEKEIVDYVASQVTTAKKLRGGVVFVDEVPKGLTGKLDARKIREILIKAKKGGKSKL
A549 tox-2 = toxic to A549 ARE-Fluc cells in Nrf2 counterscreen | shares compounds with Nrf2 block | hit rate 2% among 1,400 | Potency, µM (series often up to 46.1 µM), for inactives: top-dose activity change, negative = cytotoxicity, hits mostly inhibitors | AID 720523 | A549 ARE-Fluc cells, cytotoxicity counterscreen;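 also: cells exposed to compounds for 18 to 24 hours; % is scaled to controls: 0 for no effect and ±100 for the full control effect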
Nrf2 ARE inh = reduces Nrf2 ARE reporter signal in A549 cells | A549 ARE-firefly luciferase reporter, luminescence | Potency, µM (doses to about 46.1 µM), for the others: top-dose activity change, negative = inhibition, usual class: inhibitors | shares compounds with Nrf2 block | hit rate 74% among 1,400; also: % is scaled to controls: 0 for no effect and ±100 for the full control effect; nearly all actives have a fitted effect of over 65% in size
The depositor's hits bear a star; ? = inconclusive; . = no result shown; [ ] = another dose, or the depositor's remark. Calls follow the shape of the dose curve; as a rule, active = well fitted curve in the direction sought with a large enough effect; inconclusive = small, poorly fitted or top-dose-only effect, or another doubt; inactive = no such curve, though single readings can be large; an effect the other way counts as inactive or inconclusive. Potency is read from the fitted curve at half-maximal effect.

SMILES	Nrf2 block	TrxR1 substrate	TrxR1 inh	Nrf2 ARE act	GALK inhibitor	A549 tox-1	FLuc enzyme inh	A549 tox-2	Nrf2 ARE inh
Cc1oc(-c2ccc(Cl)cc2)nc1CS(=O)CC(=O)NCCCN1CCN(Cc2ccccc2)CC1 (configuration not stated)	5.8µM*	2%	-24%	3%	-1%	-4%	3%	-14%	12µM*
COc1cc(NS(=O)(=O)c2ccc3c(c2)CC(C)N3C(=O)C2CCC2)cc(OC)c1OC (configuration not stated)	6.5µM*	-6%	3%	.	.	-26%	-2%	-16%	2.6µM*
Cc1ccccc1OCCn1c(C)nc2ccccc21	8.2µM*	-2%	7%	-1%	-3%	3%	-15%	2%	?
CCOC(=O)c1noc2ncn(CC(=O)Nc3ccc(F)cc3Cl)c(=O)c12	.	2%[57.1 µM]	16%[57.1 µM]	-1%	.	3%	.	.	.
CC1CCCC=CC2CC(OC(=O)CN(C)C)CC2C(O)C=CC(=O)O1 (configuration not stated)	0.21µM*	-3%	?	-1%	.	?	1%	?	0.41µM*
Cc1ccc(CNS(=O)(=O)c2ccc3c(c2)n(C)c(=O)n3C)cc1	21µM*	4%[57.1 µM]	13%[57.1 µM]	1%	.	-2%	.	.	.
O=C(O)c1cccc(Cn2c(Cl)c(/C=N/NC(=O)c3ccccc3)sc2=O)c1	6%	-13%	-40%	0%	-4%	-4%	.	.	.
Cc1cc(C)nc(SCC(=O)NC(=O)c2ccccc2O)n1	-6%	-4%[57.1 µM]	13µM*	0%	.	2%	.	.	.
CN1C(=CC=C2C=C(I)C(=O)C(I)=C2)C(C)(C)c2ccccc21	?	-5%	-1%	0%	23%	?	.	.	.
CCOc1ccccc1CNC(=O)CCC(=O)N1CCSc2ccccc21	4%	-5%	4%	7%	.	2%	.	.	.
Cn1c(NCCO)nc2c1c(=O)n(Cc1ccccc1Cl)c(=O)n2C	10%	6%	26%	0%	.	2%	.	.	.
Cc1nc([N+](=O)[O-])cn1CC(=O)c1ccc2c(c1)OCCCO2	.	2%	7%	.	.	.	.	.	.
Cc1ccc(C(=O)Oc2ccccc2N2C(=O)C3CCCCC3C2=O)cc1 (configuration not stated)	1.3µM*	-1%	9%	-2%	-1%	8%	-2%	0%	3.3µM*
COc1cc(NC(=O)c2ccc(-c3nc(COc4ccccc4)c(C)o3)cc2)cc(OC)c1	5.2µM*	2%	15%	1%	.	0%	-12%	-7%	8.2µM*
O=C1/C(=C/N(C(=O)c2ccco2)c2ccc(Cl)cc2)Sc2ccccc21	19%	-7%	40µM*	?	5%	-3%	.	.	.
O=C1CCCC(O)=C1Sc1ccccc1C(=O)O	-13%	-1%	20%	0%	0%	-3%	.	.	.
O=C(/C=C/c1ccccc1)NC(NC(=S)Nc1ccc(Cl)cc1)C(Cl)(Cl)Cl (configuration not stated)	6.5µM*	3%	3%	3%	-2%	?	?	?	5.2µM*
CCOc1ccccc1C(=O)NCC(=O)N1CCN(Cc2ccc3c(c2)OCO3)CC1	4.6µM*	-1%	-14%	2%	.	-4%	-1%	-1%	5.2µM*
COc1ccc(C=NNC(=S)Nc2ccc(F)cc2)cc1OC	?	-2%	-9%	0%	.	-16%	.	.	.
